The supplement of paper PMC8728848
The entries come from a sample that favours the strongest signals as a whole.

Legend:
Experiment in all cases: glycan array binding signal (z-score within array); higher = stronger binding
Settings in all cases: glycan notation: IUPAC condensed, linker removed
[1] = molecular target: Fuc(a1-2)Gal(b1-3)[Fuc(a1-4)]GlcNAc(b1-2)Man(a1-3)[Fuc(a1-2)Gal(b1-3)[Fuc(a1-4)]GlcNAc(b1-2)Man(a1-3)]Man(b1-4)GlcNAc(b1-4)GlcNAc
In short: (§1)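 From the Consortium for Functional Glycomics database, 3228 arrays were curated, keeping only those whose protein sequence was available. Binding is given as a within-array Z-score averaged across arrays sharing a protein sequence and across linkers. Negative Z-scores can be read as non-binding.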

[2] = molecular target: Fuc(a1-2)Gal(b1-4)GlcNAc(b1-2)Man(a1-3)[Fuc(a1-2)Gal(b1-4)GlcNAc(b1-2)Man(a1-6)]Man(b1-4)GlcNAc(b1-4)GlcNAc
In short: as §1

[3] = molecular target: Fuc(a1-2)Gal(b1-4)GlcNAc(b1-2)Man(a1-3)[Fuc(a1-2)Gal(b1-4)GlcNAc(b1-2)Man(a1-6)]Man(b1-4)GlcNAc(b1-4)[Fuc(a1-6)]GlcNAc
In short: as §1

[4] = molecular target: Fuc(a1-2)Gal(b1-4)GlcNAc(b1-3)[Fuc(a1-2)Gal(b1-4)GlcNAc(b1-6)]GalNAc
In short: as §1

[5] = molecular target: Fuc(a1-2)Gal(b1-4)[Fuc(a1-3)]GlcNAc(b1-3)GalNAc
In short: as §1

[6] = molecular target: Fuc(a1-2)Gal6S(b1-3)GlcNAc
In short: as §1

[7] = molecular target: Fuc(a1-2)[Gal(a1-3)]Gal(b1-3)GalNAc(b1-3)Gal(a1-4)Gal(b1-4)Glc
In short: as §1

[8] = molecular target: Fuc(a1-2)[Gal(a1-3)]Gal(b1-4)GlcNAc(b1-2)Man
In short: as §1

[9] = molecular target: Fuc(a1-2)[GalNAc(a1-3)]Gal(b1-4)GlcNAc(b1-2)Man(a1-3)[Fuc(a1-2)[GalNAc(a1-3)]Gal(b1-4)GlcNAc(b1-2)Man(a1-6)]Man(b1-4)GlcNAc(b1-4)GlcNAc
In short: as §1

[10] = molecular target: Fuc(a1-3)[Gal3S(b1-4)]Glc
In short: as §1

[11] = molecular target: Fuc(a1-3)[Gal3S(b1-4)]GlcNAc6S
In short: as §1

[12] = molecular target: Gal(a1-3)Gal(b1-3)GlcNAc(b1-2)Man(a1-3)[Gal(a1-3)Gal(b1-3)GlcNAc(b1-2)Man(a1-6)]Man(b1-4)GlcNAc(b1-4)GlcNAc
In short: as §1

[13] = molecular target: Gal(a1-3)Gal(b1-4)GlcNAc(b1-2)Man(a1-3)[Gal(a1-3)Gal(b1-4)GlcNAc(b1-2)Man(a1-6)]Man(b1-4)GlcNAc(b1-4)GlcNAc
In short: as §1

[14] = molecular target: Gal(a1-3)[Gal(a1-4)]Gal(b1-4)GlcNAc
In short: as §1

[15] = molecular target: Gal(b1-3)GalNAc(a1-3)[Fuc(a1-2)]Gal(b1-4)Glc
In short: as §1

[16] = molecular target: Gal(b1-3)GlcNAc(b1-2)Man(a1-3)[Gal(b1-3)GlcNAc(b1-2)Man(a1-6)]Man(b1-4)GlcNAc(b1-4)GlcNAc
In short: as §1

[17] = molecular target: Gal(b1-3)GlcNAc(b1-3)Gal(b1-4)GlcNAc(b1-2)[Gal(b1-3)GlcNAc(b1-3)Gal(b1-4)GlcNAc(b1-6)]Man(a1-6)[Gal(b1-3)GlcNAc(b1-3)Gal(b1-4)GlcNAc(b1-2)Man(a1-3)]Man(b1-4)GlcNAc(b1-4)[Fuc(a1-6)]GlcNAc
In short: as §1

[18] = molecular target: Gal(b1-3)GlcNAc(b1-3)Gal(b1-4)GlcNAc(b1-3)Gal(b1-4)GlcNAc(b1-2)[Gal(b1-3)GlcNAc(b1-3)Gal(b1-4)GlcNAc(b1-3)Gal(b1-4)GlcNAc(b1-6)]Man(a1-6)[Gal(b1-3)GlcNAc(b1-3)Gal(b1-4)GlcNAc(b1-3)Gal(b1-4)GlcNAc(b1-2)Man(a1-3)]Man(b1-4)GlcNAc(b1-4)[Fuc(a1-6)]GlcNAc
In short: as §1

[19] = molecular target: Gal(b1-3)GlcNAc(b1-6)GalNAc
In short: as §1

[20] = molecular target: Gal(b1-3)[Fuc(a1-4)]GlcNAc(b1-3)Gal(b1-4)[Fuc(a1-3)]GlcNAc
In short: as §1

[21] = molecular target: Gal(b1-4)GlcNAc(b1-3)Gal(b1-4)GlcNAc(b1-2)[Gal(b1-4)GlcNAc(b1-3)Gal(b1-4)GlcNAc(b1-6)]Man(a1-6)[Gal(b1-4)GlcNAc(b1-3)Gal(b1-4)GlcNAc(b1-2)Man(a1-3)]Man(b1-4)GlcNAc(b1-4)GlcNAc
In short: as §1

[22] = molecular target: Gal(b1-4)GlcNAc(b1-3)Gal(b1-4)GlcNAc(b1-3)Gal(b1-4)GlcNAc(b1-3)Gal(b1-4)GlcNAc(b1-2)[Gal(b1-4)GlcNAc(b1-3)Gal(b1-4)GlcNAc(b1-3)Gal(b1-4)GlcNAc(b1-3)Gal(b1-4)GlcNAc(b1-6)]Man(a1-6)[Gal(b1-4)GlcNAc(b1-3)Gal(b1-4)GlcNAc(b1-3)Gal(b1-4)GlcNAc(b1-3)Gal(b1-4)GlcNAc(b1-2)Man(a1-3)]Man(b1-4)GlcNAc(b1-4)[Fuc(a1-6)]GlcNAc
In short: as §1

[23] = molecular target: Gal(b1-4)GlcNAc(b1-3)Gal(b1-4)GlcNAc(b1-3)Gal(b1-4)GlcNAc(b1-3)Gal(b1-4)GlcNAc(b1-3)Gal(b1-4)GlcNAc(b1-2)[Gal(b1-4)GlcNAc(b1-3)Gal(b1-4)GlcNAc(b1-3)Gal(b1-4)GlcNAc(b1-3)Gal(b1-4)GlcNAc(b1-3)Gal(b1-4)GlcNAc(b1-6)]Man(a1-6)[Gal(b1-4)GlcNAc(b1-3)Gal(b1-4)GlcNAc(b1-3)Gal(b1-4)GlcNAc(b1-3)Gal(b1-4)GlcNAc(b1-3)Gal(b1-4)GlcNAc(b1-2)Man(a1-3)]Man(b1-4)GlcNAc(b1-4)[Fuc(a1-6)]GlcNAc
In short: as §1

[24] = molecular target: Gal(b1-4)GlcNAc(b1-3)Gal(b1-4)GlcNAc(b1-3)GalNAc
In short: as §1

[25] = molecular target: Gal(b1-4)GlcNAc(b1-6)[Gal(b1-3)]GalNAc
In short: as §1

GalNAc(a1-3)Gal = molecular target: GalNAc(a1-3)Gal
In short: as §1

[26] = molecular target: GalNAc(b1-3)Gal(a1-4)Gal(b1-4)GlcNAc
In short: as §1

[27] = molecular target: GalNAc(b1-3)Gal(a1-6)Gal(b1-4)Glc
In short: as §1

GalNAc(b1-4)Gal(b1-4)Glc = molecular target: GalNAc(b1-4)Gal(b1-4)Glc
In short: as §1

[28] = molecular target: GlcNAc(a1-4)Gal(b1-4)GlcNAc(b1-3)Gal(b1-4)GlcNAc
In short: as §1

[29] = molecular target: GlcNAc(b1-3)Gal(b1-4)GlcNAc(b1-3)Gal(b1-4)GlcNAc(b1-3)Gal(b1-4)GlcNAc(b1-2)[GlcNAc(b1-3)Gal(b1-4)GlcNAc(b1-3)Gal(b1-4)GlcNAc(b1-3)Gal(b1-4)GlcNAc(b1-6)]Man(a1-6)[GlcNAc(b1-3)Gal(b1-4)GlcNAc(b1-3)Gal(b1-4)GlcNAc(b1-3)Gal(b1-4)GlcNAc(b1-2)Man(a1-3)]Man(b1-4)GlcNAc(b1-4)[Fuc(a1-6)]GlcNAc
In short: as §1

[30] = molecular target: GlcNAc(b1-3)Gal(b1-4)GlcNAc(b1-6)[GlcNAc(b1-3)]Gal(b1-4)GlcNAc
In short: as §1

Kdn(a2-3)Gal(b1-4)GlcNAc = molecular target: Kdn(a2-3)Gal(b1-4)GlcNAc
In short: as §1

[31] = molecular target: Neu5Ac(a2-3)Gal(b1-3)GlcNAc(b1-3)GalNAc
In short: as §1

[32] = molecular target: Neu5Ac(a2-3)Gal(b1-3)[Neu5Ac(a2-6)]GlcNAc(b1-3)[Fuc(a1-3)[Gal(b1-4)]GlcNAc(b1-6)]Gal(b1-4)Glc
In short: as §1

[33] = molecular target: Neu5Ac(a2-3)Gal(b1-4)GlcNAc(b1-2)[Neu5Ac(a2-3)Gal(b1-4)GlcNAc(b1-6)]Man(a1-6)[Neu5Ac(a2-3)Gal(b1-4)GlcNAc(b1-2)Man(a1-3)]Man(b1-4)GlcNAc(b1-4)GlcNAc
In short: as §1

[34] = molecular target: Neu5Ac(a2-3)Gal(b1-4)GlcNAc(b1-3)Gal(b1-4)GlcNAc(b1-3)[Neu5Ac(a2-3)Gal(b1-4)GlcNAc(b1-3)Gal(b1-4)GlcNAc(b1-6)]GalNAc
In short: as §1

[35] = molecular target: Neu5Ac(a2-3)[GalNAc(b1-4)]Gal(b1-4)Glc
In short: as §1

[36] = molecular target: Neu5Ac(a2-6)Gal(b1-4)GlcNAc(b1-2)Man(a1-3)[Man(a1-6)]Man(b1-4)GlcNAc(b1-4)GlcNAc
In short: as §1

Neu5Ac(a2-6)GalNAc = molecular target: Neu5Ac(a2-6)GalNAc
In short: as §1

[37] = molecular target: Neu5Ac(a2-8)Neu5Ac(a2-3)Gal(b1-3)GalNAc(b1-4)[Neu5Ac(a2-3)]Gal(b1-4)Glc
In short: as §1

[38] = molecular target: Neu5Ac(a2-8)Neu5Ac(a2-3)Gal(b1-4)GlcNAc
In short: as §1

[39] = molecular target: Neu5Ac(a2-8)Neu5Gc(a2-3)Gal(b1-4)GlcNAc
In short: as §1

B1: PX9961X-pdi-531-24-531 (Parabacteroides distasonis) (protein)
chain: DLTEEIHSSVIAENYYNNAGEVMAAMMRPWGHFCGTMQVAQSPWSCNELSSDCAAWPQKGRHGYDNGDWIRLHRHQWIPTDGQVVDAWKKLFEGIGYANNFLTDTENIDFEALQVPMSKAQAQAEMRVYRAYCYWYVMDMFGTAPICEKIGEINPSSKSRAELFAWIEKELNESIPSLSESKTETYGRVSKWGAYALLARLYLNAEIYTGQARWDDCIAACDELAKGGFALDKKWNDTFRADNDKRSTEIIWSIVYDEVYAKGMGWYQRWLHYAHQTGWDLQSGPWNGLVTQPTFYDSFADNDLRKIEGFLIGKQYPRKVDENGNYYYDTTAEPLKGSEEYNGQDLVFVNYIKSMTEGEENSGARSIKYEIQPGTTGDMNNDWVMFRYSEVIYNKAEALMRKNGGKATQEVVDMINSVRQRSFKAEDWEKAKYTTATLTMDEFLAEKGREFAFEGIRRTDLVRFNKFVTTSWWDKTASNEPKRNIFPIPQRQLDANANLSPNEANSLF
glycan array binding signal (z-score) [1]: 0.026
glycan array binding signal (z-score) [2]: 1.28
glycan array binding signal (z-score) [3]: -0.118
glycan array binding signal (z-score) [4]: -0.351
glycan array binding signal (z-score) [5]: 0.289
glycan array binding signal (z-score) [6]: -0.189
glycan array binding signal (z-score) [7]: -0.567
glycan array binding signal (z-score) [8]: -0.156
glycan array binding signal (z-score) [9]: 0.31
glycan array binding signal (z-score) [10]: 0.374
glycan array binding signal (z-score) [11]: -0.332
glycan array binding signal (z-score) [12]: 3.82
glycan array binding signal (z-score) [13]: 0.935
glycan array binding signal (z-score) [14]: 7.26
glycan array binding signal (z-score) [15]: 0.221
glycan array binding signal (z-score) [16]: 4.29
glycan array binding signal (z-score) [17]: 3.82
glycan array binding signal (z-score) [18]: 7.05
glycan array binding signal (z-score) [19]: 1.52
glycan array binding signal (z-score) [20]: -0.466
glycan array binding signal (z-score) [21]: 2.17
glycan array binding signal (z-score) [22]: 3.6
glycan array binding signal (z-score) [23]: 3.41
glycan array binding signal (z-score) [24]: 0.788
glycan array binding signal (z-score) [25]: -0.374
glycan array binding signal (z-score) (GalNAc(a1-3)Gal): 0.96
glycan array binding signal (z-score) [26]: -0.236
glycan array binding signal (z-score) [27]: 2.61
glycan array binding signal (z-score) (GalNAc(b1-4)Gal(b1-4)Glc): -0.106
glycan array binding signal (z-score) [28]: -0.352
glycan array binding signal (z-score) [29]: 0.524
glycan array binding signal (z-score) [30]: -0.581
glycan array binding signal (z-score) (Kdn(a2-3)Gal(b1-4)GlcNAc): -0.114
glycan array binding signal (z-score) [31]: -0.825
glycan array binding signal (z-score) [32]: 0.188
glycan array binding signal (z-score) [33]: 0.2
glycan array binding signal (z-score) [34]: -0.773
glycan array binding signal (z-score) [35]: -0.049
glycan array binding signal (z-score) [36]: -0.755
glycan array binding signal (z-score) (Neu5Ac(a2-6)GalNAc): -0.425
glycan array binding signal (z-score) [37]: 0.572
glycan array binding signal (z-score) [38]: -0.116
glycan array binding signal (z-score) [39]: 14.4
